Measured values taken from PubChem BioAssay AID1159580 (chemical genetic matrix, 2015).
Values joined by “and” are separate entries in the source; they are usually repeats but may differ in a detail not shown here. Equal values may be shown once. Screen size: about 5,500 compounds; about 2,000 (36%) were called active. Another 18% or so got no clear call; they are omitted. No stated cut-off is given here; in the data, active means normalized growth mostly below about 0.91 (no sharp cut-off); inconclusive means no clear call, values can overlap the other calls; inactive means mostly above about 0.92. This is one part of the list.

Test: chemical genetic growth profiling, strain panel (AID 1159580);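 further: tested at 20 µM; growth read once vehicle control cultures reached saturation at 30 °C; 1 = growth at the plate median or of vehicle wells; lower values mean less growth of the strain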
Details: growth OD

Measured: normalized growth

Cn1cnc2c1c(=O)[nH]c(=O)n2C
inactive: S. cerevisiae deletion strains, locus YJR075W, strain HOC1, hits give low values 1.03 | S. cerevisiae deletion strains, locus YKL009W, strain mrt4, hits give low values 0.989 | S. cerevisiae deletion strains, locus YKL068W, hits give low values 1.01 | S. cerevisiae deletion strains, locus YKL085W, strain MDH1 (second series), hits give low values 1.01 | S. cerevisiae deletion strains, locus YKL085W, strain MDH1, hits give low values 1.01 | S. cerevisiae deletion strains, locus YKL160W, strain elf1, hits give low values 0.995 | S. cerevisiae deletion strains, locus YKL190W, strain CNB1, hits give low values 1.01 | S. cerevisiae deletion strains, locus YKR001C, strain vps1, hits give low values 1 | S. cerevisiae deletion strains, locus YKR026C, strain gcn3, hits give low values 0.961 | S. cerevisiae deletion strains, locus YKR091W, strain srl3, hits give low values 0.964 | S. cerevisiae deletion strains, locus YLL001W, strain dnm1, hits give low values 0.994 | S. cerevisiae deletion strains, locus YLL026W, hits give low values 0.996 | S. cerevisiae deletion strains, locus YLL041C, strain sdh2, hits give low values 1.01 | S. cerevisiae deletion strains, locus YLR027C, strain aat2, hits give low values 0.987 | S. cerevisiae deletion strains, locus YLR039C, strain RIC1, hits give low values 1.02 | S. cerevisiae deletion strains, locus YLR058C, strain SHM2, hits give low values 1.01 | S. cerevisiae deletion strains, locus YLR102C, strain apc9, hits give low values 1.01 | S. cerevisiae deletion strains, locus YLR113W, strain HOG1, hits give low values 0.973 | S. cerevisiae deletion strains, locus YLR221C, strain rsa3, hits give low values 0.976 | S. cerevisiae deletion strains, locus YLR258W, strain gsy2, hits give low values 1 | S. cerevisiae deletion strains, locus YLR262C, strain YPT6 (second series), hits give low values 0.978 | S. cerevisiae deletion strains, locus YLR262C, strain YPT6, hits give low values 1.04 | S. cerevisiae deletion strains, locus YLR268W, strain sec22, hits give low values 1.04 | S. cerevisiae deletion strains, locus YLR320W, strain mms22, hits give low values 1 | S. cerevisiae deletion strains, locus YLR330W, strain CHS5, hits give low values 1.01 | S. cerevisiae deletion strains, locus YLR342W, strain FKS1 (second series), hits give low values 1.01 | S. cerevisiae deletion strains, locus YLR342W, strain FKS1, hits give low values 0.978 | S. cerevisiae deletion strains, locus YLR357W, strain rsc2, hits give low values 1 | S. cerevisiae deletion strains, locus YLR370C, strain arc18, hits give low values 0.97 | S. cerevisiae deletion strains, locus YLR371W, strain rom2, hits give low values 1.03 | S. cerevisiae deletion strains, locus YLR384C, strain iki3, hits give low values 0.994 | S. cerevisiae deletion strains, locus YLR418C, strain cdc73, hits give low values 0.99 | S. cerevisiae deletion strains, locus YML016C, strain PPZ1, hits give low values 1.01 | S. cerevisiae deletion strains, locus YML032C, strain rad52, hits give low values 1.03 | S. cerevisiae deletion strains, locus YML120C, strain ndi1, hits give low values 0.959 | S. cerevisiae deletion strains, locus YML124C, strain tub3, hits give low values 1.01 | S. cerevisiae deletion strains, locus YMR058W, strain fet3, hits give low values 0.97 | S. cerevisiae deletion strains, locus YMR078C, strain ctf18, hits give low values 1.01 | S. cerevisiae deletion strains, locus YMR125W, strain sto1, hits give low values 0.978 | S. cerevisiae deletion strains, locus YMR129W, hits give low values 0.979 | S. cerevisiae deletion strains, locus YMR205C, strain PFK2, hits give low values 0.979 | S. cerevisiae deletion strains, locus YMR223W, strain ubp8, hits give low values 1 | S. cerevisiae deletion strains, locus YMR231W, strain pep5, hits give low values 1 | S. cerevisiae deletion strains, locus YMR263W, strain SAP30, hits give low values 1.01 and 0.995 | S. cerevisiae deletion strains, locus YMR307W, strain GAS1, hits give low values 0.981 and 0.999 | S. cerevisiae deletion strains, locus YNL067W, strain RPL9B, hits give low values 1.02 | S. cerevisiae deletion strains, locus YNL071W, strain lat1, hits give low values 0.983 | S. cerevisiae deletion strains, locus YNL128W, strain TEP1, hits give low values 1.02 and 1.01 | S. cerevisiae deletion strains, locus YNL153C, strain GIM3, hits give low values 1.01 | S. cerevisiae deletion strains, locus YNL175C, strain NOP13, hits give low values 0.995 | S. cerevisiae deletion strains, locus YNL183C, strain NPR1, hits give low values 0.948 | S. cerevisiae deletion strains, locus YNL197C, strain WHI3, hits give low values 1.02 | S. cerevisiae deletion strains, locus YNL209W, strain ssb2, hits give low values 0.986 | S. cerevisiae deletion strains, locus YNL224C, strain SQS1, hits give low values 1.01 | S. cerevisiae deletion strains, locus YNL233W, strain BNI4, hits give low values 1.01 | S. cerevisiae deletion strains, locus YNL248C, strain rpa49, hits give low values 0.978 | S. cerevisiae deletion strains, locus YNL250W, strain rad50, hits give low values 1.02 | S. cerevisiae deletion strains, locus YNL271C, strain bni1, hits give low values 1.01 | S. cerevisiae deletion strains, locus YNL298W, strain CLA4, hits give low values 1 | S. cerevisiae deletion strains, locus YNL307C, strain MCK1, hits give low values 1 | S. cerevisiae deletion strains, locus YNL322C, strain KRE1 (second series), hits give low values 0.953 | S. cerevisiae deletion strains, locus YNL322C, strain KRE1, hits give low values 1.01 and 1.02 | S. cerevisiae deletion strains, locus YNR049C, strain mso1, hits give low values 0.993 | S. cerevisiae deletion strains, locus YNR052C, strain pop2, hits give low values 1.01 | S. cerevisiae deletion strains, locus YOL006C, strain TOP1, hits give low values 1.06 | S. cerevisiae deletion strains, locus YOL012C, strain htz1 0.781 | S. cerevisiae deletion strains, locus YOL147C, strain pex11, hits give low values 1.01 | S. cerevisiae deletion strains, locus YOR001W, strain rrp6, hits give low values 0.986 | S. cerevisiae deletion strains, locus YOR061W, strain CKA2, hits give low values 1.01 | S. cerevisiae deletion strains, locus YOR069W, strain VPS5, hits give low values 1.01 | S. cerevisiae deletion strains, locus YOR070C, strain gyp1, hits give low values 1 | S. cerevisiae deletion strains, locus YOR080W, strain dia2, hits give low values 0.972 | S. cerevisiae deletion strains, locus YOR083W, strain WHI5 (second series), hits give low values 1 | S. cerevisiae deletion strains, locus YOR083W, strain WHI5, hits give low values 0.979 | S. cerevisiae deletion strains, locus YOR106W, strain vam3, hits give low values 0.977 | S. cerevisiae deletion strains, locus YOR136W, strain idh2, hits give low values 1.01 | S. cerevisiae deletion strains, locus YOR144C, strain elg1, hits give low values 1.01 | S. cerevisiae deletion strains, locus YOR184W, strain ser1, hits give low values 1.01 | S. cerevisiae deletion strains, locus YOR231W, strain MKK1, hits give low values 0.976 | S. cerevisiae deletion strains, locus YOR265W, strain rbl2, hits give low values 0.997 | S. cerevisiae deletion strains, locus YOR270C, strain vph1, hits give low values 0.986 | S. cerevisiae deletion strains, locus YOR290C, strain snf2, hits give low values 0.994 | S. cerevisiae deletion strains, locus YOR316C, strain cot1, hits give low values 1.01 | S. cerevisiae deletion strains, locus YPL051W, strain arl3, hits give low values 1 | S. cerevisiae deletion strains, locus YPL055C, strain LGE1, hits give low values 1.01 and 1.03 | S. cerevisiae deletion strains, locus YPL078C, strain atp4, hits give low values 0.979 | S. cerevisiae deletion strains, locus YPL106C, strain sse1, hits give low values 0.954 | S. cerevisiae deletion strains, locus YPL240C, strain hsp82, hits give low values 0.989 | S. cerevisiae deletion strains, locus YPL241C, strain CIN2, hits give low values 1.01 | S. cerevisiae deletion strains, locus YPL256C, strain CLN2, hits give low values 0.932 | S. cerevisiae deletion strains, locus YPR119W, strain clb2, hits give low values 1.02 | S. cerevisiae deletion strains, locus YPR141C, strain kar3, hits give low values 1.01 | S. cerevisiae deletion strains, locus YPR163C, strain tif3, hits give low values 1.01 | S. cerevisiae deletion strains, locus YPR167C, strain met16, hits give low values 1.01 | S. cerevisiae deletion strains, strain wtn01, hits give low values 1.01 | S. cerevisiae strains, strain wild type, hits give low values 1.01
